Experimental data: PubChem BioAssay (NCI)
Compounds without any hit were thinned out: in the full panel of roughly 83,000, 20% have a hit.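 Treatment: one concentration, 48 hours, 96-well format. Scoring: percent growth, with anything below 10 considered active.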 Values without a mark were called inactive. Active and inactive are the calls of the source.

Legend:
Assay in all cases: NCI-60 one-dose screen, 48 h (100 = growth as untreated, 0 = no growth, -100 = all killed)
[1] = tested on: HCT-15 colon; settings: 10 µM unless noted
[2] = tested on: HT29 colon; settings: 10 µM unless noted
[3] = tested on: SNB-75 CNS; settings: 10 µM unless noted
[4] = tested on: SNB-19 CNS; settings: 10 µM unless noted
[5] = tested on: U251 CNS; settings: 10 µM unless noted
[6] = tested on: PC-3 prostate; settings: 10 µM unless noted
[7] = tested on: SK-MEL-5 melanoma; settings: 10 µM unless noted
[8] = tested on: UACC-62 melanoma; settings: 10 µM unless noted
[9] = tested on: LOX IMVI melanoma; settings: 10 µM unless noted
[10] = tested on: SK-MEL-28 melanoma; settings: 10 µM unless noted
[11] = tested on: SK-MEL-2 melanoma; settings: 10 µM unless noted
[12] = tested on: EKVX NSCLC; settings: 10 µM unless noted
[13] = tested on: SN12C renal; settings: 10 µM unless noted
[14] = tested on: UO-31 renal; settings: 10 µM unless noted
[15] = tested on: ACHN renal; settings: 10 µM unless noted
[16] = tested on: CAKI-1 renal; settings: 10 µM
[17] = tested on: A498 renal; settings: 10 µM unless noted
[18] = tested on: CCRF-CEM leukemia; settings: 10 µM unless noted
[19] = tested on: MOLT-4 leukemia; settings: 10 µM unless noted

Row | SMILES | growth [1] | growth [2] | growth [3] | growth [4] | growth [5] | growth [6] | growth [7] | growth [8] | growth [9] | growth [10] | growth [11] | growth [12] | growth [13] | growth [14] | growth [15] | growth [16] | growth [17] | growth [18] | growth [19]
1 | Nc1nccc2c1ccn2-c1ccc(NC(=O)Nc2cccc(C(F)(F)F)c2)cc1 | 90% | 96.1% | 89% | 104% | 80.5% | 70.5% | 93.5% | 91.1% | 87.6% | 101% | 113% | 93.7% | 87.1% | 81.4% | 91.6% | 97.4% | 88.4% | 94.1% | 82.8%
2 | CCC(CC(C)C)Nc1ccc(NC(CC)CC(C)C)cc1 (configuration not stated) | 92% | 88.8% | 96.8% | 97.8% | 75.3% | -11.1% (active) | 95.4% | 89.3% | 83.4% | 108% | 86.4% | 81.4% | 96.3% | 93% | 95.3% | 99.1% | 94.1% | 10.4% | 34.5%
3 | O=C(NCCNc1nccc(-c2c(-c3cccc(O)c3)nc3sccn23)n1)c1cccc(C(F)(F)F)c1 | 87.8% | 81.1% | 73.8% | 116% | 84.8% | 67.3% | 52.6% | 3.21% (active) | 53.4% | 38.5% | 62.1% | 91.6% | 83.2% | 73.4% | 66.1% | 75.6% | 84.5% | 37.5% | 61.5%
4 | C=CC(=O)Nc1cccc(Nc2nc(Nc3ccc(OCCOC(F)F)cc3)ncc2F)c1 | 22.4% | 33.8% | 4.93% (active) | 55.7% | 30.1% | 40.7% | 79.6% | 24.1% | 18% | 68% | 0.225% (active) | 67.6% | 22% | 6.93% (active) | 4.89% (active) | 11.3% | -35.4% (active) | 24.8% | 33.5%
5 | CCCCOc1nc2ccc(Cl)cc2cc1/C=C/C(=O)/C=C/c1ccc(Cl)cc1 | 81.9% | 25.2% | 86.4% | 93.9% | 35.3% | 57.5% | 49.4% | 67.5% | 24.1% | 81.9% | 101% | 83.7% | 92.1% | 66.9% | 81.5% | 98.1% | 92.4% | 76.2% | 71.5%
6 | COc1ccc(-c2nnc(NC(=O)CN3CCN(c4cc5c(cc4F)c(=O)c(C(=O)O)cn5C4CC4)CC3)s2)cc1OC | 103% | 95.8% | 90.8% | 96.2% | 99.7% | 95.6% | 99.1% | 91.9% | 74.3% | 107% | 102% | 108% | 95.5% | 89.4% | 109% | 104% | 80.5% | 98.9% | 93%
7 | O=C(Nc1ccc(-n2ccc3c(NC(=O)c4ccccc4)nccc32)cc1)Nc1ccc(Cl)c(Cl)c1 | -50.8% (active) | -42.8% (active) | -7.26% (active) | -40.2% (active) | -79.6% (active) | 23.9% | -97.9% (active) | -46.4% (active) | -72.4% (active) | 18.2% | -42.4% (active) | 39.5% | 10.7% | -61.4% (active) | 2.67% (active) | -57.7% (active) | 68.2% | -34.6% (active) | 9.08% (active)
8 | O=C(Nc1ccc(-n2ccc3c(NC(=O)c4ccccc4)ncnc32)cc1)c1ccc(Cl)c(C(F)(F)F)c1 | 3.27% (active) | -50.6% (active) | 66.5% | 24.7% | -62.9% (active) | 29.1% | 26.3% | 5.8% (active) | -9.6% (active) | 62.5% | 34.7% | 47.7% | 22% | 32.7% | 27.6% | 34.8% | 80.1% | 7.36% (active) | 4.17% (active)
